Out of some 22,000 compounds screened, about 460 (2.1%) were called active. Roughly 2% stayed inconclusive and do not appear here. The sample as a whole holds a higher share of actives than the screen did. Values without a mark were called inactive.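 The calls were made as follows: active = mean inhibition across valid replicates above about 65% (limit read from the data); inconclusive = mean under the limit, yet half or more replicates past it; inactive = the rest.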

The nature of the test: Hedgehog pathway signaling inhibitors, primary screen, luminescence, Shh-LIGHT2 cells, Gli-luciferase (AID 2313).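 Also: pathway switched on by Shh-conditioned medium diluted 1 in 25 in low serum.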 The conditions noted are these: Shh-LIGHT2 Gli-luciferase reporter, 30 h; stronger effect = higher value.
On to `C[C@H]1CN([C@@H](C)CO)C(=O)Cc2cc(NS(=O)(=O)c3ccc(F)cc3)ccc2O[C@H]1CN(C)Cc1ccc(C(F)(F)F)cc1`, for which the inhibition is 30.1%.
For the compound `COc1ccc(NC(=O)N(C)C[C@@H]2OCCCC[C@@H](C)Oc3ccc(NS(=O)(=O)c4c(C)noc4C)cc3C(=O)N([C@H](C)CO)C[C@@H]2C)cc1`, the inhibition is -43%.
On to `Cc1cc(=O)[nH]c(SCc2cn3c(C)cc(C)nc3n2)n1`, for which the inhibition was -20.5%.
The result for `CCN(c1ccccc1)S(=O)(=O)c1ccc(C)cc1` reads -25.3%; that for `COc1ccc(NC(=O)Nc2ccc3c(c2)CC(=O)N([C@H](C)CO)C[C@H](C)[C@H](CN(C)Cc2ccncc2)O3)cc1`, 32.2%.
Turning to `COc1ccc(CCN=C2SCC(=O)N2Cc2ccccc2)cc1OC`, the inhibition is 13.3%.
`CCCN(C)C[C@H]1OCCCC[C@@H](C)Oc2ccc(N(C)C)cc2C(=O)N([C@H](C)CO)C[C@@H]1C`: the inhibition was -12.9%.
Under `Cc1ccc(S(=O)(=O)N(C)C[C@H]2Oc3c(NC(=O)C4CC4)cccc3C(=O)N([C@@H](C)CO)C[C@@H]2C)cc1` stands 28.4%.
For `O=C(Oc1cccc(C(F)(F)F)c1)c1cc2ccc3ccccc3c2s1`, the inhibition was -31.9%.
For `CNC[C@@H]1Oc2c(NC(=O)Nc3ccc(F)cc3)cccc2C(=O)N([C@@H](C)CO)C[C@@H]1C`, the inhibition is 15.5%.
Under `COc1ccc(S(=O)(=O)Nc2cccc3c2O[C@@H](CN(C)S(=O)(=O)c2c(C)noc2C)[C@@H](C)CN([C@H](C)CO)C3=O)cc1` stands 24.8%; under `C[C@H](CO)N1C[C@H](C)[C@@H](CN(C)Cc2ccc(Cl)c(Cl)c2)Oc2c(NC(=O)Nc3ccccc3)cccc2C1=O`, -0.821%.
Consider `C[C@@H]1CN([C@@H](C)CO)C(=O)c2cc(NC(=O)c3ccncc3)ccc2O[C@H]1CN(C)Cc1ccc(C(=O)O)cc1`, for which the inhibition is 13.9%.
The result for `C[C@H](CO)N1C[C@H](C)[C@H](CN(C)S(=O)(=O)c2ccccc2)Oc2c(NC(=O)Nc3ccccc3)cccc2C1=O` reads 14.8%; that for `C[C@@H]1CN([C@H](C)CO)C(=O)c2cccc(NC(=O)Nc3cccc4ccccc34)c2O[C@@H]1CN(C)Cc1ccccc1`, 0.787%.
As for `C[C@@H]1CCCCO[C@@H](CN(C)C(=O)Nc2cccc3ccccc23)[C@@H](C)CN([C@H](C)CO)C(=O)c2cc(NS(C)(=O)=O)ccc2O1`, the inhibition was 33.2%.
For the compound `C[C@@H]1CN([C@H](C)CO)C(=O)Cc2cc(NS(C)(=O)=O)ccc2O[C@H]1CN(C)S(=O)(=O)c1ccccc1`, the inhibition is -3.98%.
On to `COc1ccc(NC(=O)Nc2cccc3c2O[C@H](CN(C)Cc2ccc(Cl)c(Cl)c2)[C@H](C)CN([C@@H](C)CO)C3=O)cc1`, for which the inhibition was 51.9%.
Regarding `COc1ccc(CN(C)C[C@H]2Oc3c(NC(=O)C4CC4)cccc3C(=O)N([C@@H](C)CO)C[C@H]2C)cc1`, the inhibition was -3.41%.
Under `C[C@@H]1CN([C@H](C)CO)C(=O)Cc2cc(N(C)C)ccc2O[C@H]1CN(C)S(C)(=O)=O` stands -5.86%; under `C[C@H](CO)N1C[C@H](C)[C@@H](CN(C)C(=O)Nc2ccc3c(c2)OCO3)Oc2c(cccc2N(C)C)C1=O`, -27%; under `C[C@H]1CN([C@@H](C)CO)C(=O)c2cc(NC(=O)Cc3cn(C)c4ccccc34)ccc2O[C@@H]1CN(C)Cc1ccc(Cl)c(Cl)c1`, 15.9%.
The result for `Cc1noc(C)c1NC(=O)Nc1cccc2c1O[C@H](CN(C)S(C)(=O)=O)[C@H](C)CN([C@H](C)CO)C2=O` reads -13.4%; that for `C[C@H]1CN([C@@H](C)CO)C(=O)Cc2cc(NC(=O)C3CC3)ccc2O[C@H]1CN(C)C(=O)Nc1ccc(C(F)(F)F)cc1`, -16.6%.
Under `C[C@H](CO)N1C[C@H](C)[C@H](CN(C)CC2CCCCC2)Oc2ccc(NC(=O)C3CCCCC3)cc2C1=O` stands 21.2%.
`Cc1ccc(S(=O)(=O)N(C)C[C@@H]2Oc3c(NC(=O)Nc4c(C)noc4C)cccc3C(=O)N([C@@H](C)CO)C[C@@H]2C)cc1`: the inhibition was -32.7%.
Regarding `Oc1c(Cl)cc(Cl)c(Cl)c1Cc1c(O)c(Cl)cc(Cl)c1Cl`, the inhibition is 102% (active).
For the compound `C[C@@H]1CCCCO[C@H](CN(C)C(=O)Nc2cccc3ccccc23)[C@@H](C)CN([C@H](C)CO)C(=O)c2cc(NC(=O)Nc3ccc4c(c3)OCO4)ccc2O1`, the inhibition is -3.94%.
The result for `CC(C)NC(=O)N(C)C[C@@H]1Oc2ccc(NC(=O)C3CCCCC3)cc2CC(=O)N([C@H](C)CO)C[C@@H]1C` reads -27.5%; that for `COc1ccc(S(=O)(=O)N(C)C[C@@H]2OCCCC[C@@H](C)Oc3ccc(NS(C)(=O)=O)cc3C(=O)N([C@H](C)CO)C[C@@H]2C)cc1`, 54.6%; that for `COc1ccc(NC(=O)Nc2cccc3c2O[C@@H](CN(C)S(=O)(=O)c2ccc(C)cc2)[C@H](C)CN([C@@H](C)CO)C3=O)cc1`, 26%.
The result for `COc1ccc(NC(=O)N(C)C[C@@H]2Oc3c(NC(=O)Nc4cccc5ccccc45)cccc3C(=O)N([C@@H](C)CO)C[C@H]2C)cc1` reads 3.07%.
Under `S=C(NCC1CC1)Nc1ccc(Cl)cc1` stands -35.4%; under `C[C@H]1CN([C@@H](C)CO)C(=O)c2cccc(NS(=O)(=O)c3ccc(F)cc3)c2O[C@@H]1CN(C)CC1CC1`, -16.6%; under `COC(=O)C1=CO[C@@H](O[C@@H]2O[C@H](CO)[C@@H](O)[C@H](O)[C@H]2O)[C@@H]2[C@@](C)(O)[C@@H](OC(=O)/C=C/c3ccc(OC)c(OC)c3)C[C@]12O`, 3.81%.
As for `COc1ccc(CN(C)C[C@H]2Oc3ccc(NS(=O)(=O)c4ccc(C)cc4)cc3C(=O)N([C@@H](C)CO)C[C@H]2C)cc1`, the inhibition was 29.4%.
The result for `C[C@@H]1CC[C@]2(C(=O)O)CC[C@]3(C)C(=CCC4[C@@]5(C)CC[C@H](O)[C@](C)(C(=O)O)C5CC[C@]43C)C2[C@]1(C)O` (some centres undefined) reads -18.2%; that for `O=C(O)c1c(Br)c(Br)c(Br)c(Br)c1-c1c2ccc(=O)cc-2oc2cc(O)ccc12`, -5.58%.
The result for `Cc1ccc(S(=O)(=O)N(C)C[C@H]2Oc3ccc(NC(=O)C4CC4)cc3C(=O)N([C@H](C)CO)C[C@H]2C)cc1` reads 2.25%; that for `C[C@@H]1CCCCO[C@H](CN(C)Cc2ccc(Cl)c(Cl)c2)[C@@H](C)CN([C@H](C)CO)C(=O)c2cc(NS(=O)(=O)c3cn(C)cn3)ccc2O1`, -46.4%.
`O=C(OC1=CC(=O)c2cccc3cccc1c23)c1ccccc1`: the inhibition is -20.2%.
Under `C[C@H](CO)N1C[C@H](C)[C@@H](CN(C)Cc2ccc(C(F)(F)F)cc2)Oc2c(NC(=O)NC3CCCCC3)cccc2C1=O` stands 23.9%; under `C[C@@H]1CN([C@H](C)CO)C(=O)Cc2cc(NC(=O)Cn3cnnn3)ccc2O[C@H]1CN(C)CC1CCCCC1`, -28.8%.
For the compound `Cc1ccc(S(=O)(=O)N(C)C[C@@H]2Oc3c(NC(=O)C4CC4)cccc3C(=O)N([C@H](C)CO)C[C@@H]2C)cc1`, the inhibition was 115% (active).

Values taken from PubChem BioAssay AID2313 (Broad Institute, 2010).
